Inconclusive results are not listed. Active and inactive are the calls of the source. Calls come from the whole dose curve; as a rule, active = well fitted cell-killing curve with a large enough effect; inconclusive = small, poorly fitted or top-dose-only effect, or effect the other way; inactive = no such curve, though single readings can be large or run the other way.
Experiment: Quantitative High-Throughput drug screen in 47 multiple myeloma cell lines against the NCATS MIPE library collection: Delta47_JCRB cell viability assay (AID 1918925; note: nearly all actives have a fitted effect of over 45% in size)
Details: Delta47 myeloma viability, CellTiter-Glo ATP, 48 h; series mostly up to 45.8 µM
Outline: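 CellTiter-Glo ATP luminescence gave viability after 48 h compound treatment at 37C of 500 multiple myeloma cells per well. Normalisation used DMSO-only wells as 100% and media-only wells as 0% viability; primary qHTS of approved and investigational drugs.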
With `CCC(=O)N1CCN(c2ccc(-n3c(=O)ccc4cnc5ccc(-c6cnc7ccccc7c6)cc5c43)cc2C(F)(F)F)CC1` the Potency was 0.0166 µM (active). With `CNC(=O)c1ccc2c(C(=Nc3cccc(CN(C)C)c3)c3ccccc3)c(O)[nH]c2c1` the Potency was 23.5 µM (active). For `O=C(CO)N1CCC(c2[nH]nc(-c3ccc(Cl)cc3)c2-c2ccncn2)CC1`, the Potency was “inactive”. For `NC1(C(=O)N[C@@H](CCO)c2ccc(Cl)cc2)CCN(c2ncnc3[nH]ccc23)CC1`, the Potency was 0.0833 µM (active). With `CCc1cccc(CC)c1NC(=O)N1Cc2[nH]nc(NC(=O)c3ccc(N4CCN(C)CC4)cc3)c2C1` the Potency was 5.9 µM (active). In the case of `COc1ccc(-c2cc3nccn3c(Nc3ncccc3C(N)=O)n2)cc1OC`, the Potency is reported as 0.833 µM (active). For `CC1=C(C(=O)Nc2cc3cn[nH]c3cc2F)C(c2ccc(C(F)(F)F)cc2)CC(=O)N1` (stereo not drawn), the Potency was “inactive”. With `C=CCc1cccc(C=NNC(=O)CN2CCN(Cc3ccccc3)CC2)c1O` the Potency was 18.7 µM (active). For `CN[C@@H](C)[C@H]1[C@H](O)C[C@@]2(C)[C@@H]3CC[C@H]4C(C)(C)[C@@H](NC)CC[C@@]45C[C@@]35CC[C@]12C`, the Potency was “inactive”. With `Cn1c(=O)c(-c2c(Cl)cccc2Cl)cc2cnc(Nc3cccc(C(=O)O)c3)nc21` the Potency was “inactive”. For `Cc1cnc(Nc2cccc(CN3CCOCC3)c2)nc1Nc1cccc(S(=O)(=O)NC(C)(C)C)c1`, the Potency was 4.18 µM (active). In the case of `c1cc(OCCN2CCCCC2)cc(-c2n[nH]c3ccc(-c4ncn[nH]4)cc23)c1`, the Potency is reported as 13.2 µM (active). For `O[C@@H](COc1cccc2ncccc12)CN1CCN(C2c3ccccc3[C@@H]3[C@H](c4ccccc42)C3(F)F)CC1` (stereo partly drawn), the Potency was 16.6 µM (active).
Potency is the fitted concentration of half-maximal effect.
